The panel holds about 83,000 compounds, 20% with a hit somewhere; the sample as a whole holds those more often.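 96-well plates, one dose, 48 hours. Percent growth reported; active if below 10.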 Activity calls are given as the source filed them.
What was measured:
Experiment in all cases: NCI-60 one-dose screen, 48 h (100 = growth as untreated, 0 = no growth, -100 = all killed)
Conditions in all cases: 10 µM unless noted
SK-MEL-2 melanoma = test system: SK-MEL-2 melanoma
EKVX NSCLC = test system: EKVX NSCLC
SN12C renal = test system: SN12C renal
UO-31 renal = test system: UO-31 renal
TK-10 renal = test system: TK-10 renal
ACHN renal = test system: ACHN renal
CAKI-1 renal = test system: CAKI-1 renal
A498 renal = test system: A498 renal
CCRF-CEM leukemia = test system: CCRF-CEM leukemia
MOLT-4 leukemia = test system: MOLT-4 leukemia
SR leukemia = test system: SR leukemia
RPMI-8226 leukemia = test system: RPMI-8226 leukemia
OVCAR-8 ovarian = test system: OVCAR-8 ovarian
OVCAR-5 ovarian = test system: OVCAR-5 ovarian
OVCAR-4 ovarian = test system: OVCAR-4 ovarian
SK-OV-3 ovarian = test system: SK-OV-3 ovarian
IGROV1 ovarian = test system: IGROV1 ovarian
OVCAR-3 ovarian = test system: OVCAR-3 ovarian
HS 578T breast = test system: HS 578T breast
NCI/ADR-RES ovarian = test system: NCI/ADR-RES ovarian

Measured: growth

Cc1c2c(cc3c1[nH]c1ccccc13)C=NCC2
inactive: SK-MEL-2 melanoma 109% | EKVX NSCLC 80% | SN12C renal 90.8% | UO-31 renal 80% | TK-10 renal 113% | ACHN renal 96.9% | CAKI-1 renal 92.9% | A498 renal 71.7% | CCRF-CEM leukemia 75.9% | MOLT-4 leukemia 83.3% | SR leukemia 64.1% | RPMI-8226 leukemia 87% | OVCAR-8 ovarian 94.1% | OVCAR-5 ovarian 98.3% | OVCAR-4 ovarian 94% | SK-OV-3 ovarian 96.5% | IGROV1 ovarian 105% | OVCAR-3 ovarian 101% | HS 578T breast 99.1% | NCI/ADR-RES ovarian 85.6%

COc1ccc(/C=C/C(=O)CCC(=O)O)cc1OC
inactive: SK-MEL-2 melanoma 97.5% | EKVX NSCLC 109% | SN12C renal 101% | UO-31 renal 83.3% | TK-10 renal 104% | ACHN renal 108% | CAKI-1 renal 95.5% | A498 renal 121% | CCRF-CEM leukemia 95.6% | MOLT-4 leukemia 102% | SR leukemia 98.5% | RPMI-8226 leukemia 105% | OVCAR-8 ovarian 109% | OVCAR-5 ovarian 95.4% | OVCAR-4 ovarian 99% | SK-OV-3 ovarian 91% | IGROV1 ovarian 108% | OVCAR-3 ovarian 109% | HS 578T breast 105% | NCI/ADR-RES ovarian 111%

COc1ccc(CNc2c3ccccc3nc3ccc(OC)cc23)cc1
inactive: SK-MEL-2 melanoma 40.9% | EKVX NSCLC 24.2% | SN12C renal 20.8% | TK-10 renal 33.6% | ACHN renal 10.2% | CAKI-1 renal 19.9% | CCRF-CEM leukemia 19.4% | OVCAR-8 ovarian 25.4% | OVCAR-5 ovarian 30.7% | OVCAR-4 ovarian 18.4% | SK-OV-3 ovarian 47.2% | IGROV1 ovarian 11.2% | OVCAR-3 ovarian 40.4% | HS 578T breast 25.9% | NCI/ADR-RES ovarian 16.2%
active: UO-31 renal 6.24% | A498 renal -5.96% | MOLT-4 leukemia -0.147% | SR leukemia -15.5% | RPMI-8226 leukemia -47.7%

COc1ccc([C@H]2c3[nH]c4ccccc4c3C[C@H]3C(=O)N(CCCCCCC(=O)NO)CC(=O)N23)cc1
active: A498 renal -4.1% | RPMI-8226 leukemia -9.73%
inactive: SK-MEL-2 melanoma 31.4% | EKVX NSCLC 66.8% | SN12C renal 46.5% | UO-31 renal 43.8% | TK-10 renal 43.5% | ACHN renal 22.1% | CAKI-1 renal 43.9% | CCRF-CEM leukemia 13.3% | MOLT-4 leukemia 12.1% | SR leukemia 16.5% | OVCAR-8 ovarian 30.3% | OVCAR-5 ovarian 23.3% | OVCAR-4 ovarian 54.3% | SK-OV-3 ovarian 55.3% | IGROV1 ovarian 34.3% | OVCAR-3 ovarian 33.9% | HS 578T breast 47.7% | NCI/ADR-RES ovarian 58.4%

CNC(=O)c1c(NC(=O)c2cccc(C(F)(F)F)c2)sc2c1CCC(=O)C2
active: SK-MEL-2 melanoma -16.5% | EKVX NSCLC 4.31% | SN12C renal 3.13% | UO-31 renal -94.3% | ACHN renal -66.9% | CAKI-1 renal -22.5% | A498 renal -5.84% | CCRF-CEM leukemia -0.844% | MOLT-4 leukemia -7.92% | SR leukemia 1.53% | RPMI-8226 leukemia -33% | OVCAR-8 ovarian 8.86% | OVCAR-5 ovarian -22.2% | OVCAR-4 ovarian -81.5% | SK-OV-3 ovarian -5.12% | IGROV1 ovarian -24.8% | OVCAR-3 ovarian 3.37% | NCI/ADR-RES ovarian -7.1%
inactive: TK-10 renal 32.1% | HS 578T breast 17.7%

O=S1(=O)NCCN1CCNc1nccc(-c2c(-c3cccc(O)c3)nc3sccn23)n1
inactive: SK-MEL-2 melanoma 72.1% | EKVX NSCLC 111% | SN12C renal 95.2% | UO-31 renal 116% | TK-10 renal 130% | ACHN renal 97% | CAKI-1 renal 80.8% | A498 renal 118% | CCRF-CEM leukemia 88.1% | MOLT-4 leukemia 110% | SR leukemia 62.2% | RPMI-8226 leukemia 102% | OVCAR-8 ovarian 103% | OVCAR-5 ovarian 91.9% | OVCAR-4 ovarian 131% | SK-OV-3 ovarian 97.4% | IGROV1 ovarian 105% | OVCAR-3 ovarian 108% | HS 578T breast 95.9% | NCI/ADR-RES ovarian 107%

CCCCCCCCN(CCCCCCCC)C(=O)CCl
inactive: SK-MEL-2 melanoma 108% | EKVX NSCLC 108% | SN12C renal 93.8% | UO-31 renal 73.3% | TK-10 renal 108% | ACHN renal 100% | CAKI-1 renal 44.9% | A498 renal 99.8% | MOLT-4 leukemia 90.6% | SR leukemia 83.1% | RPMI-8226 leukemia 106% | OVCAR-8 ovarian 89.4% | OVCAR-5 ovarian 120% | OVCAR-4 ovarian 97% | SK-OV-3 ovarian 109% | OVCAR-3 ovarian 108% | HS 578T breast 85.1% | NCI/ADR-RES ovarian 94.7%
active: CCRF-CEM leukemia -33.4% | IGROV1 ovarian -18.2%

Nc1c(Br)cc2c(c1Br)Cc1cc(Cl)ccc1-2
inactive: SK-MEL-2 melanoma 114% | EKVX NSCLC 69.1% | SN12C renal 89.8% | UO-31 renal 77.6% | TK-10 renal 130% | ACHN renal 81.3% | CAKI-1 renal 74.6% | A498 renal 121% | CCRF-CEM leukemia 94.2% | MOLT-4 leukemia 97.4% | SR leukemia 80% | RPMI-8226 leukemia 105% | OVCAR-8 ovarian 96.8% | OVCAR-5 ovarian 93.2% | OVCAR-4 ovarian 95.1% | SK-OV-3 ovarian 82.5% | IGROV1 ovarian 84.3% | OVCAR-3 ovarian 104% | HS 578T breast 91.9% | NCI/ADR-RES ovarian 95.8%

COc1ccc2c(c1)C1=NN(C(=O)CO)[C@H](c3ccc(OC(F)(F)F)cc3)[C@@H]1CC2
inactive: SK-MEL-2 melanoma 89.5% | EKVX NSCLC 94.3% | SN12C renal 99.6% | UO-31 renal 53.5% | TK-10 renal 162% | ACHN renal 87.9% | CAKI-1 renal 116% | A498 renal 94.4% | CCRF-CEM leukemia 129% | MOLT-4 leukemia 86.9% | SR leukemia 69.2% | RPMI-8226 leukemia 42.9% | OVCAR-8 ovarian 98% | OVCAR-5 ovarian 108% | OVCAR-4 ovarian 89.5% | SK-OV-3 ovarian 96.3% | IGROV1 ovarian 72.3% | OVCAR-3 ovarian 88.6% | HS 578T breast 85.7% | NCI/ADR-RES ovarian 85.5%

Nc1nc(NC2CC2)cc(-c2cccc(Cl)c2Cl)n1
inactive: SK-MEL-2 melanoma 14.3% | EKVX NSCLC 71.9% | SN12C renal 59.6% | UO-31 renal 71.7% | TK-10 renal 87.3% | ACHN renal 75.1% | CAKI-1 renal 58.5% | A498 renal 47.7% | CCRF-CEM leukemia 62.3% | MOLT-4 leukemia 28.4% | SR leukemia 14.3% | RPMI-8226 leukemia 74.2% | OVCAR-8 ovarian 70% | OVCAR-5 ovarian 87.1% | OVCAR-4 ovarian 73.4% | SK-OV-3 ovarian 64.7% | IGROV1 ovarian 65.6% | OVCAR-3 ovarian 36.8% | HS 578T breast 64.7% | NCI/ADR-RES ovarian 25%

CCCCCCCOc1cccc(/C=C2\N=C3SCCCN3C2=O)c1
inactive: SK-MEL-2 melanoma 95.5% | EKVX NSCLC 92.7% | SN12C renal 94.1% | UO-31 renal 78.7% | TK-10 renal 96.2% | ACHN renal 96.4% | CAKI-1 renal 94.4% | A498 renal 94.6% | CCRF-CEM leukemia 111% | MOLT-4 leukemia 100% | SR leukemia 105% | RPMI-8226 leukemia 91.7% | OVCAR-8 ovarian 102% | OVCAR-5 ovarian 115% | OVCAR-4 ovarian 85.6% | SK-OV-3 ovarian 107% | IGROV1 ovarian 98.7% | OVCAR-3 ovarian 90.6% | HS 578T breast 109% | NCI/ADR-RES ovarian 97%

CC(C)CCSc1nc(-c2ccc(F)cc2)c(C#N)c(N2CCCCC2)n1
inactive: SK-MEL-2 melanoma 85.7% | EKVX NSCLC 97.2% | SN12C renal 107% | UO-31 renal 80.4% | TK-10 renal 97.4% | ACHN renal 91.8% | CAKI-1 renal 75.6% | A498 renal 88% | CCRF-CEM leukemia 89.9% | MOLT-4 leukemia 70% | SR leukemia 87.6% | RPMI-8226 leukemia 91.2% | OVCAR-8 ovarian 89.3% | OVCAR-5 ovarian 102% | OVCAR-4 ovarian 93.6% | SK-OV-3 ovarian 105% | IGROV1 ovarian 106% | OVCAR-3 ovarian 105% | HS 578T breast 99.1% | NCI/ADR-RES ovarian 99.2%

CCN(CC)CCNC(=O)C(F)(F)C(F)(F)C(F)(F)F
inactive: SK-MEL-2 melanoma 106% | EKVX NSCLC 102% | SN12C renal 108% | UO-31 renal 89.9% | TK-10 renal 108% | ACHN renal 101% | CAKI-1 renal 94.6% | A498 renal 102% | CCRF-CEM leukemia 100% | MOLT-4 leukemia 109% | SR leukemia 106% | RPMI-8226 leukemia 107% | OVCAR-8 ovarian 114% | OVCAR-5 ovarian 99.2% | OVCAR-4 ovarian 112% | SK-OV-3 ovarian 101% | IGROV1 ovarian 138% | OVCAR-3 ovarian 109% | HS 578T breast 96.7% | NCI/ADR-RES ovarian 113%

Cc1ccc(C(=O)CC(=O)C(F)(F)C(F)(F)C(F)(F)F)s1
inactive: SK-MEL-2 melanoma 113% | EKVX NSCLC 94.6% | SN12C renal 96.4% | UO-31 renal 74.9% | TK-10 renal 118% | ACHN renal 110% | CAKI-1 renal 99.2% | A498 renal 112% | CCRF-CEM leukemia 103% | MOLT-4 leukemia 109% | SR leukemia 99.5% | RPMI-8226 leukemia 102% | OVCAR-8 ovarian 104% | OVCAR-5 ovarian 96.1% | OVCAR-4 ovarian 112% | SK-OV-3 ovarian 104% | IGROV1 ovarian 108% | OVCAR-3 ovarian 107% | HS 578T breast 105% | NCI/ADR-RES ovarian 105%

COc1ccccc1CNCCCN1C(=O)c2ccc3c4c(ccc(c24)C1=O)C(=O)N(CCCOCCCCOCCCN)C3=O
inactive: TK-10 renal 28.6% | SK-OV-3 ovarian 25.3% | HS 578T breast 19.1%
active: SK-MEL-2 melanoma -42.7% | EKVX NSCLC -83.3% | SN12C renal -87.5% | UO-31 renal -21.1% | ACHN renal -62.2% | CAKI-1 renal -4.24% | A498 renal -16.1% | CCRF-CEM leukemia 2.11% | MOLT-4 leukemia -9.44% | SR leukemia 7.67% | RPMI-8226 leukemia -5.62% | OVCAR-8 ovarian -14.6% | OVCAR-5 ovarian -55.9% | OVCAR-4 ovarian -97.1% | IGROV1 ovarian -51.8% | OVCAR-3 ovarian -95% | NCI/ADR-RES ovarian -8.07%
